According to publication PMC4336329 (PLoS ONE, 2015):
The campaign covered roughly 310,000 compounds. About 14,000 (4.5%) showed an effect of 50% or more. Effects have a minus sign here. This is one part of a sample in which strong results are shown more often than they occur.

target: human ether-à-go-go-related gene (hERG) potassium channel (human, UniProt Q12809); experiment: primary screen, population patch clamp on CHO cells stably expressing hERG; higher = less effect of the substance
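Note: peak tail current of the secondary pulse compared with the same well before compound.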

Chain of human ether-à-go-go-related gene (hERG) potassium channel (Q12809 whole entry, looked up): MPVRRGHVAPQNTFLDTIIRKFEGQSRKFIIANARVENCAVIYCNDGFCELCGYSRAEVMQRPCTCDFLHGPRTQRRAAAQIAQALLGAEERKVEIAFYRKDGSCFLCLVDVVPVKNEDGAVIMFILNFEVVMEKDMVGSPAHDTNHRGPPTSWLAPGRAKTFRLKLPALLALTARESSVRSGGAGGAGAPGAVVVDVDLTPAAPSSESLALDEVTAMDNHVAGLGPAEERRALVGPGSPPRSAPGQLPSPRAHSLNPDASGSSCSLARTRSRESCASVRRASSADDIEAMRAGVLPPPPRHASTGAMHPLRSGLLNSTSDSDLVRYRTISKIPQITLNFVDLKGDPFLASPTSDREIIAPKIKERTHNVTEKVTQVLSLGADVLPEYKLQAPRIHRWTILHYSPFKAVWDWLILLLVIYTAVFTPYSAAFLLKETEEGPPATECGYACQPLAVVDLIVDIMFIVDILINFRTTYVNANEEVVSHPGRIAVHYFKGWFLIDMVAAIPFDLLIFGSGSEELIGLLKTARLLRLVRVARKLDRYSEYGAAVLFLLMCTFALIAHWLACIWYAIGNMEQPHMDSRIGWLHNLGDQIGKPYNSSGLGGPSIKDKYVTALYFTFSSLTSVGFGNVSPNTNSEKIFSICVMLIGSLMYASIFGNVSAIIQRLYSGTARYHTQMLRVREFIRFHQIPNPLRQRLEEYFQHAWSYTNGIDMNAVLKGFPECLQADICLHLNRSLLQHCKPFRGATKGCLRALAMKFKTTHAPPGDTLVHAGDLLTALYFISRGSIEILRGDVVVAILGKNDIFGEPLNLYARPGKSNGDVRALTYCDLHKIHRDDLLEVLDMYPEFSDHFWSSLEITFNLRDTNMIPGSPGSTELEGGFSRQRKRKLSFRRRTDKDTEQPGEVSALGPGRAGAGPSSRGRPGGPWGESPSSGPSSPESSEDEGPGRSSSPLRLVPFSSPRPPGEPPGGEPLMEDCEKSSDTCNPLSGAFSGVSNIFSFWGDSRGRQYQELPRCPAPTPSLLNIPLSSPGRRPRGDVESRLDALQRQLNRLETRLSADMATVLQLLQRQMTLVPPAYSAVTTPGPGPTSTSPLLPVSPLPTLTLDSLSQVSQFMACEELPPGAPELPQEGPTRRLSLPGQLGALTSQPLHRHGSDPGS

| SMILES | hERG current change (%, negative = inhibition) at 10uM [%] |
| --- | --- |
| O=C(CNC(=O)c1cccs1)NCCN1CCN(c2ccccc2F)CC1 | -35.3 |
| Cc1nn(CC(=O)N2CCN(C34CC5CC(CC(C5)C3)C4)CC2)c(C)c1[N+](=O)[O-] | -1.7 |
| CC(NC(=O)c1ccc2ccccc2n1)c1ccccc1 (stereo not drawn) | -6.17 |
| Cc1ccc(NS(=O)(=O)c2ccc3oc(=O)ccc3c2)cc1Cl | 3.79 |
| Clc1ccc2nc(N3CCNCC3)nc(-c3ccccc3)c2c1 | -59.1 |
| CCOc1ncccc1C(=O)NNC(=O)c1cccc(S(=O)(=O)Nc2ccc(OC)cc2)c1 | 6.87 |
| CCCn1c(=NC(=O)c2c(-c3c(F)cccc3Cl)noc2C)c(C(=O)OCC)cc2c(=O)n3ccccc3nc21 | 5.26 |
| COC(=O)c1ccc(CN2CCCC(C(=O)c3cc(F)ccc3OC)C2)cc1 (stereo not drawn) | -68 |
| CN(Cc1ccccc1)C(=O)C1CCN(S(=O)(=O)c2cc([N+](=O)[O-])ccc2Cl)CC1 | -54.6 |
| COc1ccc(/C=N/NC(=O)c2cccc(Br)c2)cc1Cn1cc(Cl)cn1 | 8.83 |
| CCn1nc(C)c(NS(=O)(=O)c2ccc(C)cc2)c1C | -0.126 |
| CC1(C)CC(=O)C2=C(C1)N(Cc1ccc(F)cc1)C(=O)C2(NC(=O)c1cccnc1)C(F)(F)F (stereo not drawn) | -5.55 |
| COCC1CCN(C(=O)c2cc(COc3ccc(F)cc3F)on2)C1 (stereo not drawn) | -13.2 |
| COCCNC(=O)c1noc2c1CCc1cc(OC)ccc1-2 | -6.83 |
| c1ccc(CCNc2ncnc3ccccc23)cc1 | -43.2 |
| Cc1ccc(CSc2nnc(-c3cccc(S(=O)(=O)N4CCOCC4)c3)n2CC(C)C)cc1 | -29.5 |
| CCOC(=O)C1=C(O)/C(=C/c2ccc(OCC(=O)Nc3ccc(C)cc3)cc2)N=C1C | 10.6 |
| CN(C(=O)c1ccc(NC(=O)Cc2ccc(NC(=O)C3CCN(C(=O)CCc4ccccc4)CC3)cc2)cc1)C1CC1 | 9.51 |
| CCOC(=O)N1CCN(Cc2nc(Cc3cccc(C(F)(F)F)c3)no2)CC1 | -15 |
| COc1ccc(CC(=O)NCCS(=O)(=O)N2CCN(c3ccccc3)CC2)cc1 | 12.7 |
| C=CCNC(=O)CN1CCC(O)(c2ccccc2)CC1 | 4.87 |
| Cc1ccc2nc(SCc3nnc(-c4ccccc4Br)o3)[nH]c2c1 | -6.41 |
| O=C(COC(=O)c1ccccc1C(=O)N1CCN(c2ccccc2)CC1)NCc1ccccc1 | -58 |
| Cc1nnc(SC(C)C(=O)Nc2ncc(Cl)cc2Cl)n1Cc1ccccc1 (stereo not drawn) | -67.8 |
| CCc1nnc(NC(=O)Cc2ccc(Br)cc2)s1 | 12.4 |
| Cn1c(=O)c2c(nc(N3CCCCC3)n2C)n(C)c1=O | -21.5 |
| CCOc1ccc(N2CC(C(=O)N3CCCC3)CC2=O)cc1 (stereo not drawn) | -4.65 |
| CCC[N+]12CCC(CC1)C(C(O)(c1ccccc1)c1ccccc1)C2.[Br-] (stereo not drawn) | -0.95 |
| O=C(Nc1ccnn1C1CCN(C2CCC2)CC1)c1cccc(F)c1 | -12.5 |
| Cc1c(Nc2nc3ccccc3nc2NS(=O)(=O)c2ccccc2)c(=O)n(-c2ccccc2)n1C | -67.1 |
